Data published in the supplement of paper PMC10981050.
“And” between values parts separate entries of the source, which are not always exact repeats. Equal values may be shown once. Where a name gives a salt, the structure may show the parent alone.

What was measured:
Test in all cases: cell viability relative to vehicle control; higher = less cytotoxic
Conditions in all cases: 10 µM
K562 = system: K562
Outline: (§1)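 Screening covered the Selleck bioactive, kinase and epigenetic probe libraries, less identity-inconsistent compounds, on CRISPR-edited mutant clones and isogenic wild-type clones of four leukaemia lines. Cells, at 2000 per well in 50 µL medium, received a single 10 µM acoustically dispensed dose. After 48 h the supernatant was removed and CellTiter-Glo luminescence was read. Viability was analysed in Genedata Screener as percent of the on-plate vehicle control.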

MARIMO = system: MARIMO
Outline: as §1

MOLM14 = system: MOLM14
Outline: as §1

OCI-AML2 = system: OCI-AML2
Outline: as §1

SMILES | cell viability (K562; SRSF2 genotype: SRSF2 P95H/wt) | cell viability (K562; SRSF2 genotype: SRSF2 wt/wt) | cell viability (MARIMO; SRSF2 genotype: SRSF2 P95H/wt) | cell viability (MARIMO; SRSF2 genotype: SRSF2 wt/wt) | cell viability (MOLM14; SRSF2 genotype: SRSF2 P95H/wt) | cell viability (MOLM14; SRSF2 genotype: SRSF2 wt/wt) | cell viability (OCI-AML2; SRSF2 genotype: P95H/wt) | cell viability (OCI-AML2; SRSF2 genotype: wt/wt)
CNC(=O)CN1CCC(Oc2cc3c(Nc4cccc(Cl)c4F)ncnc3cc2OC)CC1 | 85.2% and 96% | 91.9% | 93.6% | 100% | 79.5% | 93.1% | 73.8% | 79.5%
COc1cc2c(Oc3ccc(NC(=O)C4(C(=O)Nc5ccc(F)cc5)CC4)cc3F)ccnc2cc1OCCCN1CCOCC1 | 0.8% and 0.64% | 0.55% | 17.8% | 12.1% | 0.21% | 0.34% | 0.22% | 1.03%
C=C1C2CCC(C2)C1(C)CCC=C(C)CO (stereo not drawn) [Santalol] | 106% and 103% | 98.6% | 105% | 94.3% | 106% | 104% | 102% | 101%
Cc1cnc(C(=O)N[C@H]2CCCCC/C=C\[C@@H]3C[C@@]3(C(=O)NS(=O)(=O)C3CC3)NC(=O)[C@@H]3C[C@@H](Oc4nc5ccccc5c5ccccc45)CN3C2=O)cn1 [Paritaprevir(ABT-450)] | 98.7% and 91.6% | 91.4% | 106% | 119% | 97.8% | 100% | 115% | 114%
C=C1CC2(O)OC3(CC2C(C)C)C(C)CCC13 (stereo not drawn) [Curcumol] | 106% and 101% | 102% | 112% | 107% | 97.8% | 108% | 99.9% | 102%
CC(C(=O)O)c1cccc(Oc2ccccc2)c1 (stereo not drawn) [Fenoprofen calcium hydrate] | 95.1% and 104% | 99.4% | 103% | 101% | 95.1% | 102% | 106% | 103%
CC(C)=CCC/C(C)=C/Cc1c(O)c(CC=C(C)C)c2c(c1O)C(=O)C1=C[C@@H]3C[C@H]4C(C)(C)O[C@@](C/C=C(/C)C(=O)O)(C3=O)[C@@]14O2 [Gambogenic acid] | 1.97% and 1.06% | 1.12% | 0.46% | 0.68% | 0.23% | 0.27% | 0.27% | 0.82%
Cc1cc2c(F)c(Oc3ncnn4cc(OC[C@@H](C)O)c(C)c34)ccc2[nH]1 | 94.6% and 98.7% | 99.5% | 107% | 106% | 97.5% | 104% | 97.5% | 86.6%
COc1ccc(CC2c3cc(OC)c(OC)cc3CC[N+]2(C)CCC(=O)OCCCCCOC(=O)CC[N+]2(C)CCc3cc(OC)c(OC)cc3C2Cc2ccc(OC)c(OC)c2)cc1OC (stereo not drawn) [Atracurium besylate] | 90% and 97.2% | 87.9% | 87.3% | 84.9% | 75% | 97.1% | 115% | 108%
O=C(O)[C@H]1O[C@@H](Oc2cc3oc(-c4ccc(O)cc4)cc(=O)c3c(O)c2O)[C@H](O)[C@@H](O)[C@@H]1O [Scutellarin] | 103% and 99.4% | 96% | 100% | 104% | 102% | 105% | 101% | 109%
C[C@@H](CC[C@@]1(O)O[C@H]2C[C@H]3[C@@H]4CC[C@@H]5C[C@@H](O[C@@H]6O[C@H](CO)[C@H](O)[C@H](O)[C@H]6O[C@@H]6O[C@H](CO)[C@@H](O)[C@H](O)[C@H]6O)CC[C@]5(C)[C@H]4CC[C@]3(C)[C@H]2[C@@H]1C)CO[C@@H]1O[C@H](CO)[C@@H](O)[C@H](O)[C@H]1O [Timosaponin BII] | 93.3% and 90.7% | 89.5% | 102% | 107% | 96% | 93.5% | 49.8% | 73.6%
CC(=O)O[C@@H]1CC[C@@]2(C)[C@@H](CC[C@]3(C)[C@@H]2C(=O)C=C2[C@@H]4[C@@H](C)[C@H](C)CC[C@]4(C)CC[C@]23C)[C@@]1(C)C(=O)O | 99.7% and 94.1% | 83.4% | 106% | 101% | 74.3% | 82.3% | 87.1% | 90.6%
C=C(C)[C@@H]1CC[C@]2(C)CC[C@]3(C)[C@H](CC[C@@H]4[C@@]5(C)CC[C@H](O)C(C)(C)[C@@H]5CC[C@]43C)[C@@H]12 [Lupeol] | 106% | 113% | 109% | 108% | 105% | 109% | 108% | 108%
COc1ccc(-c2cc(=O)c3c(O)cc(O)cc3o2)cc1O [Diosmetin (Luteolin 4-methyl ether)] | 86.7% and 96.9% | 83.9% | 105% | 121% | 50.9% | 53.6% | 81% | 74.6%
COc1ccc2c(c1)[C@]1(C[C@H]1c1ccc3c(/C=C/c4ccc(CN5C[C@@H](C)O[C@@H](C)C5)cc4)n[nH]c3c1)C(=O)N2 | 13.4% and 27.5% | 17.7% | 30.9% | 29.3% | 14.5% | 10.7% | 11.6% | 20.3%
Cc1cc(-c2ccc(CC(=O)Nc3ccc(-c4cccnc4)cc3)cc2)ccn1 | 77% and 83% | 86.9% | 81.5% | 86.3% | 103% | 102% | 74% | 78.9%
CCOC(=O)c1ccc(N2NC(=O)C(=Cc3ccc([N+](=O)[O-])o3)C2=O)cc1 | 95.6% and 99.7% | 96% | 95.8% | 90.9% | 90.8% | 94.9% | 102% | 107%
O=C(c1ccc(F)cc1)N1CCCC(c2nc(-c3ccc(F)cc3)no2)C1 (stereo not drawn) | 75.7% and 78.6% | 76.6% | 66% | 73.9% | 80.1% | 84.1% | 64.8% | 72.7%

SMILES | cell viability (K562; SRSF2 genotype: SRSF2 P95H/wt) | cell viability (K562; SRSF2 genotype: SRSF2 wt/wt) | cell viability (MARIMO; SRSF2 genotype: SRSF2 P95H/wt) | cell viability (MARIMO; SRSF2 genotype: SRSF2 wt/wt) | cell viability (MOLM14; SRSF2 genotype: SRSF2 P95H/wt) | cell viability (MOLM14; SRSF2 genotype: SRSF2 wt/wt) | cell viability (OCI-AML2; SRSF2 genotype: P95H/wt) | cell viability (OCI-AML2; SRSF2 genotype: wt/wt)
CCCOc1ccc2c(c1)CC[C@@H]1[C@@H]2CC[C@]2(C)[C@@H](OC)CC[C@@H]12 [Promestriene] | 86.2% and 89.4% | 94.1% | 76.6% | 89.8% | 83.1% | 97.2% | 59.6% | 66.2%
CCCCCCCC/C=C\CCCCCCCC(=O)OCC [Ethyl Oleate] | 101% and 94.1% | 97.8% | 86.5% | 100% | 92.3% | 95% | 88.7% | 93.7%
COc1c/c(=C2\C=c3ccccc3=N2)[nH]/c1=C\c1[nH]c(C)cc1C [Obatoclax mesylate (GX15-070)] | 2.96% and 5.97% | 9.27% | 23.4% | 23.6% | 6.74% | 7.58% | 2.7% | 13.3%
CC1(C)S[C@@H]2[C@H](NC(=O)[C@H](N)c3ccc(O)cc3)C(=O)N2[C@H]1C(=O)O [Amoxicillin sodium (Amox)] | 99.4% and 102% | 105% | 105% | 109% | 96% | 103% | 105% | 93.4%
CN[C@@H](C)C(=O)N[C@H](C(=O)N1CCC[C@H]1C(=O)N[C@H]1c2ccccc2C[C@H]1OCC#CC#CCO[C@@H]1Cc2ccccc2[C@@H]1NC(=O)[C@@H]1CCCN1C(=O)[C@@H](NC(=O)[C@H](C)NC)C1CCCCC1)C1CCCCC1 | 0.57% and 0.73% | 0.61% | 0.76% | 0.89% | 0.51% | 0.62% | 0.56% | 0.58%
Clc1cccc(-c2nnnn2Cc2cccnc2)c1Cl | 103% and 112% | 106% | 102% | 101% | 101% | 108% | 108% | 116%
CC=Cc1cc(OC)c2c(c1)C(C)C(c1ccc(O)c(OC)c1)O2 (stereo not drawn) [Dehydrodiisoeugenol] | 90.2% and 91.2% | 90.4% | 89.4% | 95.5% | 83.3% | 97.8% | 75.8% | 78.8%
COC(=O)Nc1nc2cc(C(=O)c3cccs3)ccc2[nH]1 [Nocodazole] | 12.2% and 32.6% | 34.7% | 7.65% | 8.94% | 1.15% | 3.4% | 5.25% | 7.85%
COc1cc(-c2cn(C)c(=O)c3cnccc23)cc(OC)c1CN(C)C | 104% and 95.7% | 105% | 99.4% | 87.2% | 103% | 95.9% | 98.6% | 113%
CCCCOc1c(C(=O)c2c(F)cc(C)cc2F)c[nH]c2nncc1-2 | 104% and 105% | 114% | 72.6% | 84.8% | 68.8% | 87.7% | 57.1% | 59.5%
Nc1nc(N)c2nc(-c3cccc(O)c3)c(-c3cccc(O)c3)nc2n1 | 95% and 105% | 88.6% | 111% | 101% | 108% | 107% | 98.5% | 91.4%
O[C@H]1[C@H]2c3cc4c(cc3CN3CCC(=C[C@@H]1O)[C@H]23)OCO4 [Lycorine] | 18.3% and 25.2% | 27.9% | 23% | 20.6% | 18.2% | 7.75% | 0.46% | 1.41%
CC(C)OC(=O)CCC/C=C\C[C@@H]1[C@@H](/C=C/C(F)(F)COc2ccccc2)[C@H](O)C[C@@H]1O [Tafluprost] | 85.8% and 90.8% | 92.1% | 85% | 96.2% | 89.3% | 97.7% | 90.6% | 95%
CCCN[C@H]1CCc2nc(N)sc2C1 [Pramipexole (Mirapex)] | 102% and 81.8% | 83.3% | 81.9% | 83.9% | 71.3% | 84.3% | 80.9% | 87.8%
COCCNCc1ccc(-c2cc3nccc(Oc4ccc(NC(=O)C5(C(=O)Nc6ccc(F)cc6)CC5)cc4F)c3s2)nc1 [Sitravatinib (MGCD516)] | 14.2% and 25.4% | 10.6% | 67.2% | 78.5% | 5.4% | 8.33% | 14.1% | 27.3%
CCCOC(=O)c1cc(O)c(O)c(O)c1 [Propyl gallate] | 96.2% and 91% | 94.7% | 81.8% | 99.1% | 97.6% | 106% | 98.2% | 97.5%
Cc1ccc(/C=N/NC(=O)c2ccccc2Oc2ccccc2)o1 | 96.8% and 102% | 96.3% | 96.3% | 105% | 102% | 98.7% | 112% | 109%
CCCCOC(=O)c1ccccc1Nc1cccc(C(F)(F)F)c1 [Ufenamate] | 101% and 100% | 99.2% | 93% | 102% | 103% | 109% | 110% | 110%
